The list is not random: actives were taken first. Their share in the collection is about 2.6%.
HIF-2a block = HIF-2a reporter inhibitors, primary screen, luminescence, 786-0 RCC cells. hit rate 0.72% among 360,000. AID 624352, 2012. 786-0 RCC cells HIF-2a reporter, luciferase luminescence, overnight. inhibition, % at 18.8 µM;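 active means inhibition of the luminescence signal of 40% or more relative to plate controls, in a single-dose primary screen at 18.75 µM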
CF NFkB inh = inhibitors of PAF-induced NF-kB signaling, primary screen, cell-based, GFP fluorescence, uHTS; KKLEB NF-kB-GFP reporter, GFP fluorescence overnight; inhibition, % at 5 µM; hit rate 0.86% among 360,000; AID 588850, 2011;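 active means at least 50% inhibition at 5 µM, scaled per plate between neutral and stimulator controls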;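 further: PAF is a Pseudomonas aeruginosa culture filtrate used as stimulus; plate controls were PAF-stimulated DMSO wells for no effect and unstimulated DMSO wells for full effect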
Shn3 3UTR inh = reduction of Shn3 3'UTR firefly luciferase signal, primary screen, Schnurri-3 inhibitor project, cell-based, Clone20 osteoblasts, set 2; Clone20 osteoblast Shn3 3'UTR firefly luciferase, 24 h; inhibition, % at 12.5 µM; hit rate 0.52% among 360,000; AID 588674, 2011;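 active means mean inhibition of at least 75% with every replicate also reaching 75%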;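 further: 0% = median of neutral control wells and 100% = pilot-screen positive control compound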
KKLEB tox = cytotoxicity in KKLEB CF airway cells, primary screen, cytotoxicity control for CF NF-kB inhibitor project, cell-based, uHTS, fluorescence assay plates | KKLEB CF airway cells viability, ATPlite luminescence, overnight; hits give low values; cells stimulated with P. aeruginosa culture filtrate | activity change (cytotoxicity), % at 5 µM | hit rate 0.36% among 360,000 | AID 602141, 2011;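 active means corrected activity change at or below -50% at 5 µM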
Peg3 prom inh = Peg3 promoter-driven luciferase inhibitors, primary screen, cell-based, HeLa, luciferase luminescence. hit rate 1.7% among 360,000. HeLa PEG-Prom luciferase reporter, overnight. inhibition, % at 20 µM. AID 588405, 2011;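 active means inhibition of at least 50% at 20 µM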
Numbers without * were called inactive.

Screening O=[N+]([O-])c1ccc(N2CCN(Cc3ccccc3)CC2)s1 returned HIF-2a block 8.7, CF NFkB inh -3.3, Shn3 3UTR inh 25.1, KKLEB tox 2.1 and Peg3 prom inh -1.2.
CCOc1ccc(/C=C/C(O)=C2/C(=O)N(C)C3(C)CC2c2ccccc2O3)cc1OC (stereo not drawn) was read as HIF-2a block 61.7*, CF NFkB inh 46.6, Shn3 3UTR inh -31.3, KKLEB tox -14.0 and Peg3 prom inh 39.6.
Screening c1ccc(-c2noc(-c3ccncc3)n2)nc1 returned HIF-2a block -135.7, CF NFkB inh 8.5, Shn3 3UTR inh -48.8, KKLEB tox 1.6 and Peg3 prom inh -101.7.
Cn1nc(N)c2c(-c3ccc(Cl)cc3)c(C#N)c(N)nc21 was read as HIF-2a block 29.1, CF NFkB inh 35.0, Shn3 3UTR inh 27.6, KKLEB tox -7.3 and Peg3 prom inh 6.6.
For N#C/C(=C\c1ccccc1[N+](=O)[O-])C(=O)NCc1ccccc1 the results were HIF-2a block 22.1, CF NFkB inh 4.0, Shn3 3UTR inh -3.7, KKLEB tox -6.7 and Peg3 prom inh 16.1.
O=[N+]([O-])c1c(NCCCO)cc(SCc2ccco2)c2nonc12 was read as HIF-2a block 21.8, CF NFkB inh 6.2, Shn3 3UTR inh -38.3, KKLEB tox -10.9 and Peg3 prom inh 15.8.
`CN(C)c1ccc(CCc2ccc(N)cc2)cc1` gave HIF-2a block 82.6*, CF NFkB inh 5.8, Shn3 3UTR inh 32.3, KKLEB tox 12.1 and Peg3 prom inh -59.6.
Screening CC1=CC(C)(C)N(S(=O)(=O)c2ccc(C)cc2)c2cc(C)ccc21 returned HIF-2a block 5.6, CF NFkB inh 51.4*, Shn3 3UTR inh 24.9, KKLEB tox -28.7 and Peg3 prom inh 31.1.
Screening Cc1ccc(CNC(=O)CSc2nc3c(sc4ccccc43)c(=O)n2CCCN2CCCC2)cc1 returned HIF-2a block -3.5, CF NFkB inh 21.9, Shn3 3UTR inh -14.5, KKLEB tox -10.0 and Peg3 prom inh 108.8*.
`CC(=O)Nc1ccc(NC(=O)CSc2ncc(C(=O)Nc3ccc(Cl)cc3)c(=O)n2C)cc1` gave HIF-2a block -60.2, CF NFkB inh 21.4, Shn3 3UTR inh -4.1, KKLEB tox -11.7 and Peg3 prom inh -73.5.
Screening COc1cc(/C=C/C(=O)c2ccc(Cl)s2)cc(OC)c1O returned HIF-2a block 27.4, CF NFkB inh 42.5, Shn3 3UTR inh -3.5, KKLEB tox -22.8 and Peg3 prom inh 52.3*.
`COc1cc2c(cc1OC)CN(C(=O)C1CCCN1S(=O)(=O)c1ccc(F)cc1)CC2` (stereo not drawn) gave HIF-2a block 5.8, CF NFkB inh 13.1, Shn3 3UTR inh 8.6, KKLEB tox -6.2 and Peg3 prom inh 18.8.
Cc1cc(N2C(=O)C=CC2=O)c([N+](=O)[O-])cc1C was read as HIF-2a block 50.5*, CF NFkB inh 65.5*, Shn3 3UTR inh 89.4*, KKLEB tox -1.1 and Peg3 prom inh 105.4*.
Screening O=C1c2ccccc2C(=O)C1c1ccc2ccccc2n1 returned HIF-2a block -25.0, CF NFkB inh -185.1, Shn3 3UTR inh 26.6, KKLEB tox -68.1* and Peg3 prom inh 53.0*.
Screening CCCCN1CC(COCc2ccccc2)Oc2cccc(Oc3cc(C)c(C)c(C)c3)c2S1(=O)=O (stereo not drawn) returned HIF-2a block 13.9, CF NFkB inh -13.6, Shn3 3UTR inh 89.6*, KKLEB tox -2.1 and Peg3 prom inh 8.2.
For COc1ccc(C2=CC(=O)CC(C)(C)C2)cc1OC the results were HIF-2a block 0.2, CF NFkB inh 1.6, Shn3 3UTR inh -16.7, KKLEB tox -3.4 and Peg3 prom inh 10.3.
CCOC(=O)Cc1cc(=O)[nH]c(/N=C(\N)Nc2ccc(C)c(C)c2)n1 was read as HIF-2a block 22.2, CF NFkB inh 2.9, Shn3 3UTR inh -10.6, KKLEB tox -1.7 and Peg3 prom inh 15.6.
c1ccc(CCNCCCOc2cccc3ccccc23)cc1 was read as HIF-2a block 11.7, CF NFkB inh 22.5, Shn3 3UTR inh -14.0, KKLEB tox 5.9 and Peg3 prom inh 50.3*.
For CCOC(=O)CN(C(=O)COC(=O)C1=NNC(=O)CC1)c1ccc(F)cc1 the results were HIF-2a block -15.8, CF NFkB inh 2.9, Shn3 3UTR inh -2.3, KKLEB tox -1.9 and Peg3 prom inh -6.9.
`Cc1c(CN2CCC(C(=O)Nc3cccc(-c4cccc(Cl)c4)c3)CC2)cnn1C` gave HIF-2a block 15.6, CF NFkB inh 13.3, Shn3 3UTR inh -23.8, KKLEB tox -14.1 and Peg3 prom inh 69.4*.
N/C(=N\OC(=O)c1ccc(Cl)c([N+](=O)[O-])c1)c1ccccn1 was read as HIF-2a block -29.0, CF NFkB inh -15.7, Shn3 3UTR inh -51.8, KKLEB tox -9.9 and Peg3 prom inh 42.1.
`CC(C)[C@@H](C(=O)N[C@@H](CCc1ccc(O)cc1)C(=O)O)N(C)C(=O)[C@H](CO)NC(=O)[C@@H](O)[C@H](N)CCCCCCCCl` gave HIF-2a block 8.2, CF NFkB inh -6.8, Shn3 3UTR inh -2.4, KKLEB tox -9.3 and Peg3 prom inh 9.1.
CCOc1cc(/C=C/C(=O)Nc2ccc(C(=O)NCCN(CC)CC)cc2)ccc1OCC(C)C was read as HIF-2a block 21.1, CF NFkB inh 12.9, Shn3 3UTR inh 37.1, KKLEB tox -33.7 and Peg3 prom inh 104.0*.
`Cc1ccc(/C=C/c2nc3ccccc3c(=O)[nH]2)cc1` gave HIF-2a block -217.0, CF NFkB inh -3.0, Shn3 3UTR inh 10.3, KKLEB tox -68.7* and Peg3 prom inh 2.9.
For NC(N)=NCCCC(NC(=O)c1ccccc1)C(=O)Nc1ccc2ccccc2c1 (stereo not drawn) the results were HIF-2a block -10.9, CF NFkB inh -21.7, Shn3 3UTR inh -25.7, KKLEB tox 7.5 and Peg3 prom inh -11.8.
Cn1c(=O)n(C)c2cc([N+](=O)[O-])c(N3CCN(S(=O)(=O)c4ccc(C(C)(C)C)cc4)CC3)cc21 was read as HIF-2a block -8.8, CF NFkB inh -6.3, Shn3 3UTR inh 85.4*, KKLEB tox 11.8 and Peg3 prom inh -6.3.
COc1ccccc1N1CCN(C(=O)c2cccc(S(=O)(=O)N3c4ccccc4CC3C)c2)CC1 (stereo not drawn) was read as HIF-2a block 11.2, CF NFkB inh 38.0, Shn3 3UTR inh 39.5, KKLEB tox -7.0 and Peg3 prom inh 78.0*.
`O=C(c1ccccc1)N(CCO)Cc1cc2cc3c(cc2[nH]c1=O)OCCO3` gave HIF-2a block 8.1, CF NFkB inh -3.5, Shn3 3UTR inh 4.0, KKLEB tox 9.6 and Peg3 prom inh 7.7.
COc1ccc(NC(=O)CSc2nc3ccccc3c(=O)n2CCCN2CCC(C)CC2)c(OC)c1 was read as HIF-2a block 16.7, CF NFkB inh 16.9, Shn3 3UTR inh 10.5, KKLEB tox -13.4 and Peg3 prom inh 69.2*.
